Experimental data from PubChem BioAssay (Tox21).
Results filed as inconclusive are left out. Calls of active or inactive are those of the source. Unless noted, calls follow the shape of the dose curve; as a rule, active = well fitted curve in the direction sought with a large enough effect in the repeat runs; inconclusive = weak or mixed curves; inactive = no such curve, though single readings can be large; an effect the other way counts as inactive or inconclusive.

Legend:
[1] = A CellTox Green Cytotoxicity Assay to monitor cytotoxicity in HepG2 cells - 0 hour (AID 1224882); also: nearly all actives have a fitted effect of over 35% in size
How it was run: (§1)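 First, HepG2 cells (600/well) mixed with reagent were plated; second, after 5 h at 37 C they received compounds via pintool; third, fluorescence was measured at 0 h through 40 h at 8 h intervals.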

[2] = A CellTox Green Cytotoxicity Assay to monitor cytotoxicity in HepG2 cells - 32 hour (AID 1224883); also: nearly all actives have a fitted effect of over 50% in size; also: potency is read from the fitted curve at half-maximal effect
How it was run: as §1

[3] = A CellTox Green Cytotoxicity Assay to monitor cytotoxicity in HEK293 cells - 8 hour (AID 1224884); also: nearly all actives have a fitted effect of over 35% in size; also: potency is read from the fitted curve at half-maximal effect
How it was run: (§2)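 Dead-cell fluorescence measured kinetically: asymmetric cyanine dye, HEK293, 600 cells/well, 5 h settle, 23 nL cpd/DMSO, 37 C, reads 0–40 h every 8 h.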

[4] = qHTS RealTime-Glo MT Cell Viability Assay in HepG2 cells - 16 hour (AID 1224885); also: nearly all actives have a fitted effect of over 50% in size; also: potency is read from the fitted curve at half-maximal effect
How it was run: (§3)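 Compound treatment began 5 h after plating HepG2 cells (600/well) with NanoLuc luciferase and prosubstrate. Plates stayed at 37 C for 40 h; luminescence was captured at six time points, 0 h through 40 h.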

[5] = A CellTox Green Cytotoxicity Assay to monitor cytotoxicity in HEK293 cells - 16 hour (AID 1224888); also: nearly all actives have a fitted effect of over 35% in size; also: potency is read from the fitted curve at half-maximal effect
How it was run: as §2

[6] = qHTS RealTime-Glo MT Cell Viability Assay in HepG2 cells - 0 hour (AID 1224889); also: nearly all actives have a fitted effect of over 50% in size
How it was run: as §3

[7] = A CellTox Green Cytotoxicity Assay to monitor cytotoxicity in HepG2 cells - 8 hour (AID 1224890); also: nearly all actives have a fitted effect of over 45% in size; also: potency is read from the fitted curve at half-maximal effect
How it was run: as §1

[8] = qHTS assay to identify small molecule antagonists of the androgen receptor (AR) signaling pathway using the MDA cell line in the presence of 0.5 nM R1881 - cell viability counter screen (AID 1259242); also: nearly all actives have a fitted effect of over 45% in size
How it was run: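 qHTS format. MDA-kb2 (MMTV-luc, AR/GR responsive) + cpd + 0.5 nM R1881 final, 16 hr 37C/0% CO2 → CellTiter-Fluor 30 min → fluorescence intensity.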

[9] = molecular target: Estrogen receptor (Homo sapiens) (UniProt P03372); assay: qHTS assay to identify small molecule antagonists of the estrogen receptor alpha (ER-alpha) signaling pathway using the BG1 cell line in the presence of 0.1 nM 17-beta-estradiol (AID 1259244); also: nearly all actives have a fitted effect of over 50% in size
How it was run: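 Reporter is a stably transfected luciferase under four estrogen responsive elements in VM7Luc4E2 cells expressing native full-length ER-alpha; inhibition of 0.1 nM (final) 17beta-estradiol-driven signal over 22 h is read by luminescence.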

[10] = qHTS assay to identify small molecule HDAC inhibitors (AID 1259364);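 also: wild-type HCT-116 cells with endogenous class I/II HDAC activity; top concentration of the series differs between compounds; nearly all actives have a fitted effect of over 45% in size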
How it was run: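 Quantitative high-throughput format: overnight-seeded HCT-116 cells got compounds for 2 hr at 37C; HDAC-Glo I/II reagent added, 30 min RT, luminescence measured.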

[11] = qHTS assay to identify small molecule HDAC inhibitors - cell viability counter screen (AID 1259365)
How it was run: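 Measured quantity is CellTiter-Glo luminescence from wild-type HCT-116 cells after compound incubation of 2hr at 37C, 5% CO2; reagent developed 30min at room temperature.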

[12] = qHTS assay to identify small molecule antagonists of the sonic hedgehog signaling (Shh) pathway - cell viability counter screen (AID 1259367); also: nearly all actives have a fitted effect of over 55% in size; also: potency is read from the fitted curve at half-maximal effect
How it was run: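 Conditioned medium drove Shh signaling in 3T3 Gli1-Luc cells exposed to compounds at 37C and 5% CO2. Viability was determined from CellTiter-Fluor fluorescence, with reagent incubated 1 hr after 23 hr of treatment.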

[13] = qHTS assay to identify small molecule agonists of the sonic hedgehog signaling (Shh) pathway (AID 1259368; calls by dose curve;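 also: NIH/3T3-derived 3T3Gli1-Luc cells carrying a stable Gli1-driven firefly luciferase reporter; series mostly up to about 92 µM; nearly all actives have a fitted effect of over 15% in size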)
How it was run: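 Quantitative high-throughput format using a Gli1-driven firefly luciferase reporter line derived from NIH/3T3 cells. After a 24 hr compound treatment at 37 C and 5% CO2, luminescence reported Gli1 response element activity.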

[14] = qHTS assay to identify small molecule antagonists of the sonic hedgehog signaling (Shh) pathway (AID 1259369; calls by dose curve; also: nearly all actives have a fitted effect of over 45% in size; also: potency is read from the fitted curve at half-maximal effect)
How it was run: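 Stable Gli1-Luc reporter NIH/3T3 clone; quantitative HTS in stimulated mode with conditioned medium. Luminescence measured after 24hr compound treatment at 37 C.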

[15] = qHTS RealTime-Glo MT Cell Viability Assay in HEK293 cells - 8 hour (AID 1224887); also: nearly all actives have a fitted effect of over 50% in size; also: potency is read from the fitted curve at half-maximal effect
How it was run: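 600 HEK293 cells per well, dispensed already mixed with RealTime-Glo MT reagents. Compound dosing came 5 h later. The same wells were read for luminescence at 0, 8, 16, 24, 32 and 40 h of exposure at 37 C.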

[16] = qHTS assay to identify small molecule agonists of the sonic hedgehog signaling (Shh) pathway - cell viability counter screen (AID 1259366); also: nearly all actives have a fitted effect of over 50% in size; also: potency is read from the fitted curve at half-maximal effect
How it was run: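 In quantitative high-throughput format, 3T3 Gli1-Luc cells were exposed to compounds for 24hr and multiplexed for viability using CellTiter-Fluor, incubated 1hr at 37C before the fluorescence read.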

[17] = qHTS RealTime-Glo MT Cell Viability Assay in HEK293 cells - 24 hour (AID 1224886); also: nearly all actives have a fitted effect of over 50% in size; also: potency is read from the fitted curve at half-maximal effect
How it was run: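 Quantitative high-throughput screen of the Tox21 10K library in HEK293: cells and RealTime-Glo reagents plated together, compound added at 5 h, luminescence monitored through 40 h at 37 C.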

[18] = qHTS assay to identify small molecule antagonists of the estrogen receptor alpha (ER-alpha) signaling pathway using the BG1 cell line in the presence of 0.1 nM 17-beta-estradiol - cell viability counter screen (AID 1259241); also: nearly all actives have a fitted effect of over 40% in size; also: potency is read from the fitted curve at half-maximal effect
How it was run: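 In this screen, hormone-deprived VM7Luc4E2 cells were seeded at 4,000 per well, dosed with compound and 0.1 nM estradiol final, and incubated 22 hr at 37C and 5% CO2; fluorogenic live-cell protease signal reported viability.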

[19] = qHTS assay to identify small molecule phospholipidosis (PLD) inducers (AID 1259344; active = well fitted curve in the direction sought with a large enough effect; an effect the other way counts as inactive or inconclusive)
How it was run: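 After 4 h attachment on collagen I, HepG2 cells were dosed with compound alongside LipidTOX Red, kept 24 h at 37 C, fixed, and imaged for lamellar phospholipid pits.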

[20] = molecular target: Androgen receptor (Homo sapiens) (UniProt P10275); assay: qHTS assay to identify small molecule antagonists of the androgen receptor (AR) signaling pathway using the MDA cell line in the presence of 0.5 nM R1881 (AID 1259243); also: nearly all actives have a fitted effect of over 50% in size; also: potency is read from the fitted curve at half-maximal effect
How it was run: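 Antagonist mode quantitative HTS in MDA-kb2 MMTV-luciferase cells, agonist R1881 at 0.5 nM final, 16 hr exposure at 37C and 0% CO2, luminescent detection.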

Measured: Potency

Androgen receptor (Homo sapiens), sequence (P10275 whole entry, looked up): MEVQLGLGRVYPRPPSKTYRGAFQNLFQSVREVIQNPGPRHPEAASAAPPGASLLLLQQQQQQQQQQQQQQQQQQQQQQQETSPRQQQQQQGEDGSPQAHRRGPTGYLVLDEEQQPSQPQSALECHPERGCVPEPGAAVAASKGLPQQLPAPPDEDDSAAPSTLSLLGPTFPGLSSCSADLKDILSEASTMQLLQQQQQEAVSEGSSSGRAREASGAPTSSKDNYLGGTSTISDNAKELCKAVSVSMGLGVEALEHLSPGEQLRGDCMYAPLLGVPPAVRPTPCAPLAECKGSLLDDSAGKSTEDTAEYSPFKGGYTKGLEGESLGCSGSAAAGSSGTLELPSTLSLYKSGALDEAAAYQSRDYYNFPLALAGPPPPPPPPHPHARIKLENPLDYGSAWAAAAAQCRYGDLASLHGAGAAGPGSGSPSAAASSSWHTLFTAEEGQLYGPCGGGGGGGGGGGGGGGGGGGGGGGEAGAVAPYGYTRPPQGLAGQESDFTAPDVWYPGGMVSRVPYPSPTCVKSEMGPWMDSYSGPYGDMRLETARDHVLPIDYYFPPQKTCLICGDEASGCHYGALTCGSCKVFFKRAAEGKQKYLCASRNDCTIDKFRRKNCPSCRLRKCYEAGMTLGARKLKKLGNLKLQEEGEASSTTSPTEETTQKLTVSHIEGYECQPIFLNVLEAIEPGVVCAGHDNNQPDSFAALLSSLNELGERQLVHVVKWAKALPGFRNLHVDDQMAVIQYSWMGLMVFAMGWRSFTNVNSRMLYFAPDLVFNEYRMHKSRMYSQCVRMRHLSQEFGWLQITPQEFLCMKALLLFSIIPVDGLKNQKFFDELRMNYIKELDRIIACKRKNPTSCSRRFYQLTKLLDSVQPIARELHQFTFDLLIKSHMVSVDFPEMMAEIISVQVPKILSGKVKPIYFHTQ
Estrogen receptor (Homo sapiens), sequence (P03372 whole entry, looked up): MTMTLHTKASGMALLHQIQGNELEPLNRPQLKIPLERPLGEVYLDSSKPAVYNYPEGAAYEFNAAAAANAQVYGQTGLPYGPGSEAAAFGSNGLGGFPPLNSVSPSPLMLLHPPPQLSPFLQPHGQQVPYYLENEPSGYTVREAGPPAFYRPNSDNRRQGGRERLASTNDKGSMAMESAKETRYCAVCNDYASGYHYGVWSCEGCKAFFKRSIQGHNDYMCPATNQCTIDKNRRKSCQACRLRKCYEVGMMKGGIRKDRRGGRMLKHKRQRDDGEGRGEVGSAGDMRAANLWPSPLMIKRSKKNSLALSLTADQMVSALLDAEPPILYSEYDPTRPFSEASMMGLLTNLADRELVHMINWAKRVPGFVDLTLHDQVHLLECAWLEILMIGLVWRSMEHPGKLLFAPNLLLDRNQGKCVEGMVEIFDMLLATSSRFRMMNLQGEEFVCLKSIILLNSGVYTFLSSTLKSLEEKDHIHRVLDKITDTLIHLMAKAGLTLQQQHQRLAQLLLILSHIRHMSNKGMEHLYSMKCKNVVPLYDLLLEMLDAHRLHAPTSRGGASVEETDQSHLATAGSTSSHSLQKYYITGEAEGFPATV

Cc1ccc(C(=O)Oc2ccc(C(O)CNC(C)(C)C)cc2OC(=O)c2ccc(C)cc2)cc1 (centres undefined)
active: [2] 19 µM | [3] 23.9 µM | [4] 21.3 µM | [5] 26.8 µM | [7] 23.9 µM
not listed: [15] | [16] | [17] | [18] | [19] | [20]
inactive: all other assays above

O=C(O)c1nc(Cl)c(Cl)c(Cl)c1Cl
not listed: [9] | [14] | [17] | [18] | [19] | [20]
inactive: all other assays above

COCC(C)OC(C)=O (centres undefined)
not listed: [4] | [19] | [20]
inactive: all other assays above

CC(=O)c1ccc2c(c1)N(CCCN1CCC(CCO)CC1)c1ccccc1S2
active: [2] 23.9 µM | [16] 11.9 µM | [14] 11.9 µM
not listed: [7] | [8] | [12] | [15] | [17] | [18] | [20]
inactive: all other assays above

O=C(c1ccc(F)cc1)C1CCN(CCn2c(=S)[nH]c3ccccc3c2=O)CC1
active: [17] 7.56 µM | [15] 4.77 µM
not listed: [4] | [9] | [12] | [14] | [19]
inactive: all other assays above

C#CCN(C)CCCOc1ccc(Cl)cc1Cl
active: [2] 19 µM
not listed: [4] | [15] | [18] | [20]
inactive: all other assays above

CCCCCCCC#N
active: [14] 30.6 µM
not listed: [4] | [9] | [12] | [19] | [20]
inactive: all other assays above

CN1CCN(C(c2ccccc2)c2ccccc2)CC1
not listed: [4] | [7] | [12] | [14] | [16] | [19]
inactive: all other assays above

CC(C)C[C@H]1C(=O)N2CCC[C@H]2[C@]2(O)O[C@](NC(=O)[C@@H]3C=C4c5cccc6[nH]c(Br)c(c56)C[C@H]4N(C)C3)(C(C)C)C(=O)N12
not listed: [4] | [9] | [12] | [14] | [15] | [16] | [17] | [20]
inactive: all other assays above

CCCCCC[C@@H](O)C/C=C\CCCCCCCC(=O)OC
not listed: [4] | [7] | [12] | [14] | [19]
inactive: all other assays above

CN(C)c1ccc(C(c2ccccc2)c2ccc(N(C)C)cc2)cc1
active: [14] 3.06 µM
not listed: [4] | [7] | [9] | [12] | [17] | [18] | [19] | [20]
inactive: all other assays above

O[C@@H](COc1cccc2ncccc12)CN1CCN(C2c3ccccc3[C@@H]3[C@H](c4ccccc42)C3(F)F)CC1 (some centres undefined)
active: [20] 13.3 µM
not listed: [4] | [7] | [12] | [14] | [15] | [16] | [17] | [19]
inactive: all other assays above

CCC(C)(C)CC
not listed: [4] | [9] | [19] | [20]
inactive: all other assays above

CC(C)(C)OCC1CO1 (centres undefined)
not listed: [4] | [5] | [9] | [12] | [14] | [19] | [20]
inactive: all other assays above

C=CC(=O)OCCOCCOC(=O)C=C
active: [2] 49.2 µM | [17] 31 µM | [18] 61.4 µM | [16] 21.8 µM | [12] 27.4 µM | [14] 4.88 µM
not listed: [4] | [8] | [9] | [19] | [20]
inactive: all other assays above

O=C1[C@H]2CCCC[C@H]2C(=O)N1CCCCN1CCN(c2nsc3ccccc23)CC1
active: [16] 15 µM
inactive: [1] | [2] | [3] | [5] | [6] | [7] | [9] | [10] | [11] | [13]
